Reference: PubChem BioAssay (Tox21)
A number with no mark means an inactive call. Records with an inconclusive call do not appear. A call without a number means that no potency is given here. The source made the active and inactive calls. Unless noted, the call rests on the fitted dose curve.

Experiments:
[1] = biological target: Estrogen receptor beta (Homo sapiens) (UniProt Q92731); assay: qHTS assay to identify small molecule antagonists of the estrogen receptor beta (ER-beta) signaling pathway (AID 1259378; active means well fitted inhibition curve with a large enough effect in the signal ratio in the repeat runs, not every such curve was filed as active; the % refers to the signal ratio)
Procedure, shortened: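 ER-beta-UAS-bla HEK293T cells in 2% charcoal-stripped FBS medium treated with compound plus 1nM final 17-beta-estradiol for 16 hr at 37C. Beta-lactamase reporter read by FRET substrate fluorescence after 2 hours at room temperature.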

[2] = qHTS assay to identify small molecule agonists of the androgen receptor (AR) signaling pathway in the presence of an antagonist - cell viability counter screen (AID 1259379; active means well fitted curve in the direction sought with a large enough effect in the repeat runs; an effect the other way counts as inactive or inconclusive; further: nearly all actives have a fitted effect of over 25% in size; further: potency means the concentration at half of the fitted maximal effect; on activity change, negative = cytotoxicity: series mostly up to about 92 µM)
Procedure, shortened: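 MDA-kb2 human breast carcinoma cells (stable MMTV-luciferase, AR/GR responsive) were seeded 3,000 cells/well, pre-incubated 5 hr at 37C without CO2, then given 3.0uM nilutamide and compounds at 15 concentrations for 16 hr. Viability was read by CellTiter-Fluor fluorescence.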

[3] = qHTS assay to identify small molecule agonists of the estrogen receptor beta (ER-beta) signaling pathway - cell viability counter screen (AID 1259380; active means well fitted curve in the direction sought with a large enough effect in the repeat runs; an effect the other way counts as inactive or inconclusive; further: nearly all actives have a fitted effect of over 30% in size)
Procedure, shortened: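 ER-beta-UAS-bla HEK293T cells in medium with 2% charcoal-stripped FBS were preincubated 6 hr at 37C, dosed with compound in DMSO for 16 hr, then after the bla read, CellTiter-Glo was added for 30 min at room temperature; luminescence recorded.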

[4] = biological target: Estrogen receptor (Homo sapiens) (UniProt P03372); assay: qHTS assay to identify small molecule agonists of the estrogen receptor alpha (ER-alpha) signaling pathway in the presence of an antagonist (AID 1259383); further: top concentration of the series differs between compounds; nearly all actives have a fitted effect of over 15% in size
Procedure, shortened: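 VM7Luc4E2 cells (endogenous full-length ER-alpha, 4×ERE-luciferase) were precultured 5 days in phenol red-free medium with 10% charcoal-stripped FBS, given 10.0nM ICI-182,780 (final), then treated with compounds at 15 concentrations for 22hr at 37C; luminescence read with ONE-Glo.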

[5] = qHTS assay to identify small molecule agonists or antagonists of the thyroid stimulating hormone receptor (TSHR) signaling pathway - wild type cell line counter screen (AID 1259384)
Procedure, shortened: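 Wild-type Hek293 cells, 800/well, 18 h at 37C, then compound with Ro20-1724 for 30 min RT. cAMP by HTRF (cAMP-d2/anti-cAMP cryptate), 1 h RT, fluorescence read. 15 concentrations, triplicates.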

[6] = biological target: Thyrotropin receptor (Homo sapiens) (UniProt P16473); assay: qHTS assay to identify small molecule antagonists of the thyroid stimulating hormone receptor (TSHR) signaling pathway (AID 1259385); further: nearly all actives have a fitted effect of over 20% in size
Procedure, shortened: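 TSHR-HEK293 cells (800/well) plated 18 h, then compounds with Ro20-1724 and TSH at 1.5 ng/mL final, 30 min at room temperature. cAMP quantified by HTRF (cAMP-d2/anti-cAMP-cryptate, 1 h); 15 concentrations in triplicate.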

[7] = qHTS assay to identify small molecule agonists of the estrogen receptor alpha (ER-alpha) signaling pathway in the presence of an antagonist - cell viability counter screen (AID 1259386; active means well fitted curve in the direction sought with a large enough effect in the repeat runs; an effect the other way counts as inactive or inconclusive;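 further: cells exposed to compounds for 22 h at 37 °C before the viability read; nearly all actives have a fitted effect of over 30% in size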; further: potency means the concentration at half of the fitted maximal effect; on activity change, negative = cytotoxicity: series mostly up to about 92 µM)
Procedure, shortened: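 VM7Luc4E2 cells (endogenous full-length ER-alpha, 4×ERE-luciferase) were held 5 days in phenol red-free medium with 10% charcoal-stripped FBS, plated, then given 10.0nM ICI-182,780 and compounds at 15 concentrations for 22hr at 37C; viability read by CellTiter-Fluor fluorescence.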

[8] = biological target: Progesterone receptor (Homo sapiens) (UniProt P06401); assay: qHTS assay to identify small molecule agonists of the progesterone receptor (PR) signaling pathway (AID 1346784); further: nearly all actives have a fitted effect of over 30% in size; further: potency means the concentration at half of the fitted maximal effect
Procedure, shortened: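 Compounds were tested for PR agonism in HEK 293T cells bearing a beta-lactamase gene under UAS control. Treatment lasted 16 hr at 37C; signal came from fluorescence of a FRET substrate.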

[9] = biological target: Androgen receptor (Homo sapiens) (UniProt P10275); assay: qHTS assay to identify small molecule agonists of the androgen receptor (AR) signaling pathway in the presence of an antagonist (AID 1259381); further: nearly all actives have a fitted effect of over 15% in size
Procedure, shortened: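 MDA-kb2 human breast carcinoma cells carrying an MMTV-luciferase reporter (AR- and GR-responsive) were treated with compounds at 15 concentrations plus 3.0uM final nilutamide for 16hr at 37C without CO2; luminescence was read after ONE-Glo addition.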

[10] = qHTS assay to identify small molecule antagonists of the estrogen receptor beta (ER-beta) signaling pathway - cell viability counter screen (AID 1259382; active means well fitted curve in the direction sought with a large enough effect in the repeat runs; an effect the other way counts as inactive or inconclusive; further: series mostly up to about 92 µM; nearly all actives have a fitted effect of over 55% in size)
Procedure, shortened: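 ER-beta-UAS-bla HEK293T cells (2,000/well, 2% charcoal-stripped FBS) were pre-incubated 6 hr at 37C, then given compound plus 1nM final 17-beta-estradiol for 16 hr. Viability was read in the same wells by CellTiter-Glo luminescence after 30 min at room temperature.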

Sequence of Estrogen receptor (Homo sapiens) (P03372 whole entry, looked up): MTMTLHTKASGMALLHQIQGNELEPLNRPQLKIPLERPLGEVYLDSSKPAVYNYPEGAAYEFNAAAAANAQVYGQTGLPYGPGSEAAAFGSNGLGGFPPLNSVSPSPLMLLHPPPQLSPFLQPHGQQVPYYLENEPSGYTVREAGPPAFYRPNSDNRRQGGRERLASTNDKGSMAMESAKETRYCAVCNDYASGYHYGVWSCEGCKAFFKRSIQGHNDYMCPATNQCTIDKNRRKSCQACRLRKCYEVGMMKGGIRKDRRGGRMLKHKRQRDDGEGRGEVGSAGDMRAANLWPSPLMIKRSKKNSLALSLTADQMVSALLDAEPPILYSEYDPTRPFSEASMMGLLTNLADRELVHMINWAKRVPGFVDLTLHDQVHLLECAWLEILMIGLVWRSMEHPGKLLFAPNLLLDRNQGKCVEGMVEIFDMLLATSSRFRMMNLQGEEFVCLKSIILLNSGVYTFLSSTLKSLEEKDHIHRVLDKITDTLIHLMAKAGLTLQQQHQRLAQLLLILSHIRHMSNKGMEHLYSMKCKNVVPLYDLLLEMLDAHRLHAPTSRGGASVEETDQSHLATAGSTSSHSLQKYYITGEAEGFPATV
Sequence of Estrogen receptor beta (Homo sapiens) (Q92731 whole entry, looked up): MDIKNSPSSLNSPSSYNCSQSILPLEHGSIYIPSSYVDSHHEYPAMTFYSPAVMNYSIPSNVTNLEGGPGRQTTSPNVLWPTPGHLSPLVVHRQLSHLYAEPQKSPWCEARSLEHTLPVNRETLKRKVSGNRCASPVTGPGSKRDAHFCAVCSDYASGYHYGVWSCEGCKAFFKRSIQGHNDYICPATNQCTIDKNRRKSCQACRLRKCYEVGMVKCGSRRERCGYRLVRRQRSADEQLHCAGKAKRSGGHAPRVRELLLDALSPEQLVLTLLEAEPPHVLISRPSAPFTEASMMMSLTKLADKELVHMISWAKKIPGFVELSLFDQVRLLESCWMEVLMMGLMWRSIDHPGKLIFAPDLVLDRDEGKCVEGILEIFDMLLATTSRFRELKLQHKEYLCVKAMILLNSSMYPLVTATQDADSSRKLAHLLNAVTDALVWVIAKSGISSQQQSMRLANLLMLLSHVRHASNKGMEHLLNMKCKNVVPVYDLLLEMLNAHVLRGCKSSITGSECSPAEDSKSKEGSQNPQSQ
Sequence of Progesterone receptor (Homo sapiens) (P06401 whole entry, looked up): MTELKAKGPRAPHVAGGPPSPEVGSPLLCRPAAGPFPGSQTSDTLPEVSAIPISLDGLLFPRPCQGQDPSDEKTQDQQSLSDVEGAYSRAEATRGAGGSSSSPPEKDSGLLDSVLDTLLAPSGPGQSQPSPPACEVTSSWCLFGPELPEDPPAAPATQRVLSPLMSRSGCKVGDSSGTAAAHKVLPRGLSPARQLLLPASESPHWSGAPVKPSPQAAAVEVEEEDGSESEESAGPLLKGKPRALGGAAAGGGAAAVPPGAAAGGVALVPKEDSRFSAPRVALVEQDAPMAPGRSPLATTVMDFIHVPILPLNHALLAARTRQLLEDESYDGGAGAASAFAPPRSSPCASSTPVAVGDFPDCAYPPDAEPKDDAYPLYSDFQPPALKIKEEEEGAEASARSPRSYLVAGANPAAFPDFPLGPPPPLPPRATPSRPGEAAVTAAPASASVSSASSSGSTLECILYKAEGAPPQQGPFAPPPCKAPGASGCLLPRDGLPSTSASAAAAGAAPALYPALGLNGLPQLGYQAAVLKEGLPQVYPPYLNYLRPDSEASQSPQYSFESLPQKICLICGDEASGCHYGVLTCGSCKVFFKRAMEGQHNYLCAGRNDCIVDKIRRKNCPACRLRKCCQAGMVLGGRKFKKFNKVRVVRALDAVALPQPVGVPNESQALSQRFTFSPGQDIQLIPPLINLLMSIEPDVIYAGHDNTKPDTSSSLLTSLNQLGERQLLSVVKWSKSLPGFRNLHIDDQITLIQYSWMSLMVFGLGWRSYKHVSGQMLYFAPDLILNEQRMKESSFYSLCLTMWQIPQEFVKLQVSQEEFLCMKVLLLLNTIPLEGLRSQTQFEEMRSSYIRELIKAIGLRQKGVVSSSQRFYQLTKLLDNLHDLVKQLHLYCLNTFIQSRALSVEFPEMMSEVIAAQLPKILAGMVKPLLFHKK
Sequence of Thyrotropin receptor (Homo sapiens) (P16473 whole entry, looked up): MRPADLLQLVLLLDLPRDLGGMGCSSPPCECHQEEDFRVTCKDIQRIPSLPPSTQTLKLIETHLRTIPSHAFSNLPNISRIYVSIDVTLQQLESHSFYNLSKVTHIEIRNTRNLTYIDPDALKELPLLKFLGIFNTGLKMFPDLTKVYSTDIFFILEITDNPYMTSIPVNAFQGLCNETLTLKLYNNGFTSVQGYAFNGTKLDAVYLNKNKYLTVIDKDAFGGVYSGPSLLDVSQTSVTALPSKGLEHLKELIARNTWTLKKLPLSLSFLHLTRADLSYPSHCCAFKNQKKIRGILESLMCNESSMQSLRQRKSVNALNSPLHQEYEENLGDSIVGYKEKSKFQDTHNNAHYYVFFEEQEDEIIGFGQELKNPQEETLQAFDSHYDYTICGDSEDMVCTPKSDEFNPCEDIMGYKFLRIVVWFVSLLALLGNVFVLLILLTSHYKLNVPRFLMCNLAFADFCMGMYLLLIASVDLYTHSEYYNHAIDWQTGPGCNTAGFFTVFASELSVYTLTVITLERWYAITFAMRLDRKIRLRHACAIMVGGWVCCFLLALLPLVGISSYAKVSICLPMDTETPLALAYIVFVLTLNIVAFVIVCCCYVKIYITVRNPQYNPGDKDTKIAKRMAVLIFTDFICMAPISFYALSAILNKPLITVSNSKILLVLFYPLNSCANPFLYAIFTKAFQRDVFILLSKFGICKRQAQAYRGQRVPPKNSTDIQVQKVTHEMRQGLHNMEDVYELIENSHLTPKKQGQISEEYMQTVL
Sequence of Androgen receptor (Homo sapiens) (P10275 whole entry, looked up): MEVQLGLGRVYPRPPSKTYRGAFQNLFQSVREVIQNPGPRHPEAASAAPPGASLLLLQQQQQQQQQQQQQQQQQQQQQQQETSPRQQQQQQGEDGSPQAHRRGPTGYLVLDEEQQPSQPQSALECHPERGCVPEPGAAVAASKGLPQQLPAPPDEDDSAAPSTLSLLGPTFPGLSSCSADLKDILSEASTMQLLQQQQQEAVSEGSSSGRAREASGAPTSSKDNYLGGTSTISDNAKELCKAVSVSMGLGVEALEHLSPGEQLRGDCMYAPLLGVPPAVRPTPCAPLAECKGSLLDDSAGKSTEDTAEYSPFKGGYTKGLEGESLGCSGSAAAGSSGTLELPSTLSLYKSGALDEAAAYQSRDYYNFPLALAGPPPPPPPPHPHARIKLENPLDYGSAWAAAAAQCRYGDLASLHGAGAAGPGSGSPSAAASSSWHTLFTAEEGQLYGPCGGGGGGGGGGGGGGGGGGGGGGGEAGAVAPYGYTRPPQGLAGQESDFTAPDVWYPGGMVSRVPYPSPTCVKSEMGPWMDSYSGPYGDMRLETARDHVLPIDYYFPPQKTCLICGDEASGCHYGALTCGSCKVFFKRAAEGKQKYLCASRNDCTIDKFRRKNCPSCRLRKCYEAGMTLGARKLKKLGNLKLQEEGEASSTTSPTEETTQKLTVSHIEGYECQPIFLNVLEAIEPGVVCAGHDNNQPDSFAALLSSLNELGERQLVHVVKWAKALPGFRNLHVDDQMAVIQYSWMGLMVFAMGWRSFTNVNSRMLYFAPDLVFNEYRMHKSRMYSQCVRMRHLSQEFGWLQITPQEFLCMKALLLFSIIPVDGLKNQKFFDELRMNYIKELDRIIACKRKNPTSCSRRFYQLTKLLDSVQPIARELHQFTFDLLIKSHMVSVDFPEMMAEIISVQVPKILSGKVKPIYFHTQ

SMILES: C[C@@H](O)[C@H]1C(=O)N2C(C(=O)O)=C(SCCN=CN)C[C@H]12
- outcome [1]: inactive
- Potency [2]: inactive
- Potency [3]: inactive
- outcome [4]: inactive
- outcome [5]: inactive
- outcome [6]: inactive
- Potency [7]: inactive
- Potency [8]: inactive

SMILES: CN(C)c1ccc(C=O)cc1
- outcome [1]: inactive
- Potency [2]: inactive
- Potency [3]: inactive
- outcome [4]: inactive
- outcome [5]: inactive
- outcome [6]: inactive
- Potency [8]: inactive

SMILES: CCCCCCCC/C=C\CCCCCCCC(=O)OCCCC
- activity, negative = inhibition [1]: 0.587% [at 19 µM]
- activity change, negative = cytotoxicity [2]: 0.614% [at 19 µM]
- activity change, negative = cytotoxicity [3]: -6.74% [at 19 µM]
- cAMP activity change [5]: -3.23% [at 18.9 µM]
- activity change, negative = inhibition [6]: 2.54% [at 19 µM]
- activity change, negative = cytotoxicity [7]: -4.95% [at 19 µM]
- Potency [8]: 1.24 µM (active)

SMILES: CCC(CC)CO
- Potency [2]: inactive
- Potency [3]: inactive
- Potency [9]: inactive
- outcome [10]: inactive
- outcome [4]: inactive
- outcome [5]: inactive
- outcome [6]: inactive
- Potency [8]: inactive

SMILES: CC(CC=O)CCCC(C)(C)O (centres undefined)
- Potency [2]: inactive
- Potency [3]: inactive
- Potency [9]: inactive
- outcome [10]: inactive
- outcome [4]: inactive
- outcome [5]: inactive
- outcome [6]: inactive
- Potency [7]: inactive

SMILES: OCCC(F)(F)C(F)(F)C(F)(F)C(F)(F)C(F)(F)C(F)(F)C(F)(F)C(F)(F)F
- Potency [2]: inactive
- Potency [3]: inactive
- Potency [9]: inactive
- outcome [10]: inactive
- outcome [4]: inactive
- Potency [7]: inactive
- Potency [8]: inactive

SMILES: BrCCCCCBr
- outcome [1]: inactive
- Potency [2]: inactive
- Potency [3]: inactive
- outcome [4]: inactive
- outcome [5]: inactive
- outcome [6]: inactive
- Potency [8]: inactive

SMILES: COC(=O)c1ccccc1C(=O)c1ccc(OCCN2CCCCC2)cc1
- outcome [1]: inactive
- Potency [2]: inactive
- outcome [10]: inactive
- outcome [4]: inactive
- outcome [5]: inactive
- outcome [6]: inactive
- Potency [7]: inactive
- Potency [8]: inactive

SMILES: CC(C)c1ccc2cc(C(C)C)ccc2c1
- Potency [2]: inactive
- Potency [3]: inactive
- Potency [9]: inactive
- outcome [10]: inactive
- outcome [4]: inactive
- outcome [5]: inactive
- outcome [6]: inactive
- Potency [7]: inactive
- Potency [8]: inactive

SMILES: CC(=O)Nc1ccc(S(=O)(=O)Nc2ccc([N+](=O)[O-])cc2)cc1
- Potency [2]: 23.7 µM (active)
- Potency [3]: inactive
- outcome [10]: inactive
- outcome [4]: inactive
- outcome [5]: inactive
- outcome [6]: inactive
- Potency [7]: 23.7 µM (active)
- Potency [8]: inactive

SMILES: C=C(C)C(=O)OCCN(CC)CC
- Potency [2]: inactive
- Potency [3]: inactive
- Potency [9]: inactive
- outcome [10]: inactive
- outcome [5]: inactive
- outcome [6]: inactive
- Potency [7]: inactive
- Potency [8]: inactive

SMILES: CCCCCCN
- Potency [2]: inactive
- Potency [3]: inactive
- outcome [10]: inactive
- outcome [4]: inactive
- outcome [5]: inactive
- outcome [6]: inactive
- Potency [7]: inactive
- Potency [8]: inactive

SMILES: BrCc1cccc(Oc2ccccc2)c1
- Potency [2]: inactive
- Potency [3]: inactive
- Potency [9]: inactive
- outcome [10]: inactive
- outcome [5]: inactive
- outcome [6]: inactive
- Potency [7]: inactive
- Potency [8]: inactive

SMILES: N[C@@H](CCC(=O)Nc1ccc([N+](=O)[O-])cc1)C(=O)O
- Potency [2]: 48.6 µM (active)
- Potency [3]: inactive
- Potency [9]: inactive
- outcome [10]: inactive
- outcome [5]: inactive
- outcome [6]: inactive
- Potency [7]: inactive
- Potency [8]: inactive

SMILES: CC(C)(C)OC(=O)c1ccc(O)cc1
- Potency [2]: inactive
- Potency [3]: inactive
- Potency [9]: inactive
- outcome [5]: inactive
- outcome [6]: inactive
- Potency [7]: inactive
- Potency [8]: inactive

SMILES: N#Cc1ccc(C(=O)O)cc1
- Potency [2]: inactive
- Potency [3]: inactive
- Potency [9]: inactive
- Potency [7]: inactive
- Potency [8]: inactive

SMILES: O=C1CCCC(=O)O1
- Potency [2]: inactive
- Potency [3]: inactive
- outcome [10]: inactive
- outcome [4]: inactive
- outcome [5]: inactive
- outcome [6]: inactive
- Potency [7]: inactive
- Potency [8]: inactive
